The list is not random: actives were taken first. Their share in the collection is about 2.4%.
Pol beta inh: DNA polymerase beta (human) inhibition; Pol beta primer extension/strand displacement, fluorescence kinetic; AID 485314; Potency, µM (titrated, usually from 114 µM), without a hit: at the top dose activity change, negative = inhibition, hits mostly inhibitors; P06746; 1.3% of 340,000 active; further: on the % scale 0 is the no-effect control and ±100 the full control effect
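Pol beta (10 nM) was preincubated with compound for 15 min at room temperature. The reaction was then started with 50 nM substrate and read immediately and after a further 10 min at room temperature.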
FEN1 inh: inhibitors of human flap endonuclease 1; P39748; Recombinant FEN1 flap cleavage, fluorescence, 15 min; Potency, µM (doses to about 114 µM), without a hit: top-dose activity change, negative = inhibition, usual class: inhibitors; 0.35% of 390,000 active; AID 588795; further: on the % scale 0 is the no-effect control and ±100 the full control effect; nearly all actives have a fitted effect of over 65% in size
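FEN1 at 10 nM preincubated with compounds 15 min at room temperature, then flap DNA substrate added at 50 nM final. Signal read at 0 and 15 min; concentration-response fitted with four-parameter Hill equation.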
POLI inh: inhibitors of human DNA polymerase iota. 1% of 390,000 active. Pol iota fluorescent replication assay, 10 min. AID 588590. Q9UNA4. Potency, µM (highest dose often 115 µM), without a hit: top-dose activity, negative = inhibition, hits mostly inhibitors
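Fluorescent replication assay read twice, at 0 min and 10 min after adding 50 nM (final) substrate. Enzyme (10 nM) and compounds were first incubated 15 min at room temperature; enzyme-free buffer wells were negative controls.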
POLH inh: DNA polymerase eta (human) inhibition | Potency, µM (highest dose often 114 µM), for inactives: at the highest dose activity change, negative = inhibition, most hits filed as inhibitors | AID 588591 | 1.2% of 390,000 active | recombinant Pol eta, fluorescent DNA replication assay | Q9Y253; further: on the % scale 0 is the no-effect control and ±100 the full control effect
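Pol eta at 10 nM preincubated with compounds 15 min at room temperature; reaction started with fluorescent substrate (50 nM final) and read kinetically at 0 and 10 min.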
WRN inhibitor: WRN helicase (human) inhibition | Q14191 | WRN helicase unwinding, fluorescent forked duplex, kinetic | Potency, µM (doses to about 114 µM), inactives show at the highest dose activity change, negative = inhibition, hits mostly inhibitors | 0.46% of 360,000 active; further: on the % scale 0 is the no-effect control and ±100 the full control effect; nearly all actives have a fitted effect of over 55% in size
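Enzyme (20 nM final) and test compound sit together 15 min at room temperature before substrate addition. Substrate is a single-forked duplex oligonucleotide (100 nM) labelled with fluorophore and quencher, with 2 mM ATP; helicase unwinding raises red fluorescence, read kinetically.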
Pol kappa inh: blocks human DNA polymerase kappa activity. purified Pol kappa, fluorescent DNA synthesis assay, 10 min. Potency, µM (titrated, usually from 107 µM), inactives show top-dose activity, negative = inhibition, hits mostly inhibitors. 0.53% of 400,000 active. AID 588579; further: on the % scale 0 is the no-effect control and ±100 the full control effect
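50 nM final substrate added after 15 min RT preincubation of 10 nM Pol kappa with compound; fluorescence read at 0 and 10 min.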
Active calls of the source: *; ? = inconclusive; · = no result given; [ ] = remark or other dose. The call rests on the fitted dose curve; in most records, active means well fitted curve in the direction sought with a large enough effect; inconclusive means small, poorly fitted or top-dose-only effect, or another doubt; inactive means no such curve, though single readings can be large; an effect the other way counts as inactive or inconclusive. Potency means the concentration at half of the fitted maximal effect.

SMILES	Pol beta inh	FEN1 inh	POLI inh	POLH inh	WRN inhibitor	Pol kappa inh
COc1cc(/C=C(\C#N)c2nc3ccccc3[nH]2)cc(Cl)c1OCc1ccccc1Cl	3.2µM*	15%	69%	?	·	-8%
CCN1CCN(C(=O)c2nn(-c3ccc(OC)cc3)c(=O)c3c2c2ccccc2n3C)CC1	15%	-15%	-1%	-6%	2%	-8%
N#Cc1c(-c2ccco2)c2c([nH]c1=S)CCCC2	28µM*	7%	13µM*	?	?	-28%
O=C1COc2ccc(C(=O)COC(=O)c3ccco3)cc2N1	6%	4%	24%	0%	3%	10%
Cc1ccccc1C(=O)N1CCc2cc(-c3nc(NC(=O)Cc4ccc5c(c4)OCO5)sc3C)ccc21	0.25µM*	8%	4%	1%	0%	-16%
CCCN1CCC(=O)N(C(CSc2ccc(Br)cc2)CC(C)C)CC1 (stereo not given)	·	-17%	14%	·	·	0%
NC(=O)C[C@H]1NC(=O)[C@H](CCC(=O)O)NC(=O)c2cc([N+](=O)[O-])cc(I)c2NCCC[C@@H](C(N)=O)NC1=O	15%	-18%	?	35µM*	-30%	?
Cc1cc(=O)c2cc3nc(-c4cccnc4)oc3c(Br)c2o1	40µM*	·	·	·	·	·
CCN1/C(=C/C=C/c2oc3ccc4ccccc4c3[n+]2CC)Oc2ccc3ccccc3c21	6.3µM*	?	79µM*	32µM*	?	45µM*
COc1cc(NC(=O)c2ccc([N+](=O)[O-])o2)ccc1NC(=O)c1ccco1	0.35µM*	-13%	-3%	4%	5%	1%
Cc1ccc(NC(=S)/C(C#N)=C2/Nc3ccccc3S2)cc1	·	·	·	40µM*	-30%	·
COc1ccc(C(=O)c2cn(Cc3ccc(F)cc3)c3c(F)cc(F)cc3c2=O)cc1	7%	89µM*	?	-18%	·	-1%
CN(C)c1ccc(C=Nc2cnc3ccccc3c2)cc1	·	4%	4%	·	·	-15%
CN(C1CCCCC1)S(=O)(=O)c1ccc(F)c(C(=O)Nc2ccc(C(F)(F)F)cc2)c1	-24%	1%	19%	?	·	6%[60.1 µM]
COc1ccc(NS(=O)(=O)c2ccc(C)c(C(=O)O)c2)cc1	45µM*	-5%	?	79µM*	-6%[11.6 µM]	-10%
Cc1ccc(C)c(N2CCN(CCCNC(=O)c3ccc4nc(N5CCCCC5)sc4c3)CC2)c1	-4%	2%	7%	-12%	·	-1%
COCC(C)N1C(=O)Cc2c1nc(N)c1c(N)nc(N3CCN(c4ccccc4F)CC3)c(C#N)c21 (stereo not given)	19%	-10%	18µM*	-21%	-5%	-16%
O=C(CSc1nc2cc3ccccc3cc2[nH]1)Nc1cccc(C(F)(F)F)c1	?	-5%	-9%	-7%	·	-5%
Fc1ccccc1-c1nnc2n1N=C(c1ccc(OC(F)F)c(OCC3CC3)c1)CS2	·	-9%	19%	5%	·	-7%
COc1cc(/C=N\N=C2/SC(CC(=O)O)C(=O)N2c2ccc(O)cc2)ccc1O (stereo not given)	-28%	-4%	-10%	5%	-14%	-7%[60.1 µM]
COc1cccc(-c2cc(NC=O)c3ncc(-c4cc(OC)c(OC)c(OC)c4)n3c2)c1	·	·	·	·	-26%	·
CCOc1ccc(C2=Nn3c(nnc3-c3ccccc3OC)SC2)cc1	0%	-13%	20%	2%	-12%	-5%
CCn1cc(C(=O)NN)c(=O)c2cc(F)c(N3CCOCC3)cc21	45%	?	?	?	89µM*	-16%
Cc1ccc(OCC(=O)Nc2ccc3nc(SCCOc4ccccc4)sc3c2)cc1	3%	17%	6%	-8%	·	-7%
COc1cccc(N=c2oc3c(C)ncc(CO)c3cc2C(=O)Nc2ccccc2OC)c1	0%	·	·	·	·	·
C=CC(=O)Oc1ccc(N2Cc3ccccc3C2=O)cc1	·	-10%	40µM*	32µM*	56µM*	-38%
